TAG inh: triacylglycerol accumulation inhibition. H9c2 cells, Nile Red lipid (TAG) fluorescence; cells loaded with 200 µM oleic acid. inhibition, % at 12.5 µM. actives 0.66% (n = 230,000). AID 651582;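 active = pattern-corrected inhibition of lipid staining of at least 50% with the nuclear-stain viability signal not falling by more than 50%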
CHT allo act: human CHT allosteric activation. B-score at 10 µM. actives 0.49% (n = 310,000). AID 488977. CHT-expressing cells, membrane potential dye, choline EC20; active compounds read high; LV-AA mutant CHT in HEK293 cells. Q9GZV3;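 active = initial fluorescence not abnormally high and integrated response B-score, plate-corrected, over 3 SD above library mean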
Target sequence (Q9GZV3 whole entry, looked up): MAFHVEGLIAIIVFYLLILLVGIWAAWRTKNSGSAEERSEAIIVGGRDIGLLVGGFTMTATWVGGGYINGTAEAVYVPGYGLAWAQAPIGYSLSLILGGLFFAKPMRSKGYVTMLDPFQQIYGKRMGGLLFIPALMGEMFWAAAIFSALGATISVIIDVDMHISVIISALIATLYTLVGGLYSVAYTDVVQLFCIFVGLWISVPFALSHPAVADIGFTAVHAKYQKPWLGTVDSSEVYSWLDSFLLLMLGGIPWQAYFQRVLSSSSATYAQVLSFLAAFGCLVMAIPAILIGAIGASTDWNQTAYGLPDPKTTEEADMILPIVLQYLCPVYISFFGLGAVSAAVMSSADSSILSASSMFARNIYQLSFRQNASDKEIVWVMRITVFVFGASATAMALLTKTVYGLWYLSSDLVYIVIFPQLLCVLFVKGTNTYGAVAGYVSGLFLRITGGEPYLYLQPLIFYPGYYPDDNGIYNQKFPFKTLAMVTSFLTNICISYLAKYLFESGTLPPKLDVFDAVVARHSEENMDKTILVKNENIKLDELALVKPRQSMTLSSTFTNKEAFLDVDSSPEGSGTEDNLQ
beta cell repl: induces beta-cell replication in MIN6 cells. MIN6 cells proliferation, ATPlite luminescence, 48 h; cells starved in 0.2% serum; 100% = growth in 10% serum. proliferation, % at 10 µM. actives 0.29% (n = 330,000). AID 2380;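 active = compounds whose signal lies at least 3.5 SD above the mean of all wells on their plate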
CHT inh: inhibitors of human choline transporter CHT; Q9GZV3; CHT-expressing cells, membrane potential dye, choline response; active compounds read low; B-score at 10 µM; actives 0.86% (n = 310,000); AID 488975;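 active = B-score over 3 SD under the library average, and starting fluorescence ratio not unusually high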;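 also: choline stimulus applied at its EC90 after an EC20 pre-addition; B-score computed on integrated fluorescence ratio after choline addition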
CHT activ conf: human CHT activation, confirmatory screen. shares compounds with CHT allo act. CHT-expressing cells, membrane potential dye fluorescence (FDSS); % of choline EC20–EC90 response window; HEK293 expressing CHT LV-AA mutant; choline added at its EC20. activation, % at 10 µM. actives 91% (n = 2,500). AID 504833;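 active = primary screen active, with duplicate mean activation above negative control mean plus 3 SD, cut at about 11% in these data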
HEK293 MP dye: CHT activator counter-screen hit in parental HEK293 cells | shares compounds with CHT allo act | actives 62% (n = 2,500) | ratio readout change at 10 µM, hits read low | membrane potential dye fluorescence (FDSS); measured after EC20 choline addition | AID 623908;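 active = duplicate-averaged ratio beyond 3 SD from buffer wells, up or down, though filed actives are nearly all decreases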
Hits are given with their value; . = inactive; / = no result shown; ! = a repeat was not active. Shown are actives, neighbours in structure and some others; about 1.7% of the full set was active somewhere.

SMILES	TAG inh	CHT allo act	beta cell repl	CHT inh	CHT activ conf	HEK293 MP dye
c1csc(-c2nc(NCC3CCCO3)c3ccccc3n2)c1 (centres undefined)	/	.	.	.	/	/
CCCCN(C)C(=O)CCC(=O)Nc1ccc2nc(N3CCOCC3)cc(C)c2c1	.	7.7	.	.	48	-34
COc1cc(SC)ccc1C(=O)Nc1ccc2ncccc2c1	/	.	.	.	/	/
O=C(CSc1ccc2nnc(-c3cccnc3)n2n1)N1CCOCC1	.	7.1	.	.	30	-26
O=C(CN1CCCC1)Nc1ccccc1Sc1ccc(Cl)cc1	.	.	.	.	/	/
COc1cc2c(cc1OC)C(SC)=NC(C)(C)C2	/	.	.	.	53	-44
Cc1ccn2c(Nc3ccccc3C)c(-c3ccccn3)nc2c1	.	.	.	.	/	/
Cn1c(=O)c2c(nc(CN3CCCCC3)n2CCc2ccccc2)n(C)c1=O	.	12.3	.	.	47.4	.
O=[N+]([O-])c1cccc(-c2ncc3ccccn23)c1	.	.	.	.	/	/
c1ccc(C[n+]2ccc3ccccc3c2)cc1	.	6.3	.	.	43	-48
Cc1cc(=O)oc2c(C)c(OCC(=O)NCCCn3ccnc3)ccc12	/	.	.	.	58	-52
COc1cc2nc(N3CCN(C(=O)c4ccco4)CC3)nc(N)c2cc1OC	.	6.5!	.	.	37	-26
O=C(NC(=S)N1CCN(c2ccccc2)CC1)c1ccccc1	.	.	.	.	/	/
CCCCN(Cc1ccco1)C(=O)C1CCCN(c2ncnc3c2nc2n3CCCCC2)C1 (centres undefined)	/	.	.	.	18	.
COc1ccc(OC)c(NC(=O)Nc2cc(C(=O)O)ccc2C)c1	.	.	.	.	/	/
Oc1ccc(/C=N/Nc2cc(N3CCOCC3)nc(N3CCOCC3)n2)cc1O	/	7.1	.	.	47	-62
CCOC(=O)Cn1c2c(c(=N)c3c1CCC3)CCCC2	/	.	.	.	42	-34
Cc1ccc(S(=O)(=O)/C(C#N)=C/c2c(N3CCN(C)CC3)nc3ccccn3c2=O)cc1	.	.	.	.	/	/
Cc1cccc(-c2cc3nc(C)cc(NCCCn4ccnc4)n3n2)c1	.	9.6	.	.	51	-59
Cc1cccc2nc(-c3cccnc3)c(Nc3ccccc3)n12	.	12	.	.	28	-29
O=C1CN(C(=O)c2cc([N+](=O)[O-])ccc2Cl)C(c2ccc(F)cc2)c2cc(F)ccc2N1 (centres undefined)	/	.	.	.	/	/
O=C(C1CCN(CC2CC=CCC2)CC1)N(CCc1ccccc1)Cc1ccccc1 (centres undefined)	.	.	.	.	.	.
CCCCCCCCCC[N+](C)(C)CC/C=C1/c2ccccc2Sc2ccc(Cl)cc21	/	8.2	.	.	.	-47
C/C(=N\NC(=O)c1cc(-c2cccc([N+](=O)[O-])c2)n[nH]1)c1ccccc1O	/	.	/	.	/	/
CSc1nc(Cl)c(Cc2ccc(OC(C)C)cc2)c(N(C)C)n1	/	.	.	.	/	/
SMILES	TAG inh	CHT allo act	beta cell repl	CHT inh	CHT activ conf	HEK293 MP dye
O=C(NS(=O)(=O)Nc1ccccn1)c1c[nH]c2ccccc12	/	.	.	.	/	/
CCc1nc2ccc(C(=O)NC(C)(C)C)cn2c1N(CC)Cc1cccc(Br)c1	.	/	/	/	/	/
CC12CCC(=O)N1C(C(=O)Nc1cccc(F)c1)CS2 (centres undefined)	.	.	.	.	/	/
CCCc1nnc(NC(=O)C(CC)OC(=O)c2cc(C)nc3ccccc23)s1 (centres undefined)	.	6.3	.	.	22	.
CN1CCN(CCCN2c3ccccc3Sc3ccc(S(=O)(=O)N(C)C)cc32)CC1	.	.	.	.	16.4	-29.8
CCn1c(SCc2nc3ccccc3s2)nnc1-c1cccs1	/	.	.	.	/	/
CCN(CC)CCn1c(=N)n(CC(O)COc2cccc(C)c2)c2ccccc21 (centres undefined)	/	6.4	.	.	54	.
COc1ccc(NC(=O)Cn2nnc(-c3ccccc3NC(=O)c3cccs3)n2)cc1	.	.	.	.	/	/
CC(C)CCNC(=O)/C=C/c1ccc(Br)cc1	/	.	.	.	25	.
C=CCN1C(=O)C2(OCCCO2)c2cc(Cl)ccc21	.	.	.	.	/	/
CCCc1cc(=O)oc2cc(C)cc(OC(C)C(=O)NCCCn3ccnc3)c12 (centres undefined)	/	.	.	.	/	/
CCC(C)NC(=S)Nc1ccc2nc(N3CCOCC3)cc(C)c2c1 (centres undefined)	/	.	.	.	/	/
CCc1ccc(NC(=O)CSc2nc3ccccc3c(=O)n2CCCN2CCC(C)CC2)cc1	.	.	.	.	17	.
O=C(NN=C1CCCC1)c1ccccc1OCc1ccc(Cl)cc1	.	10	.	.	13	.
Cc1nc2ccccn2c1-c1ccnc(=S)[nH]1	.	6.78	.	.	37.0	-35.1
N=c1c2c(n(Cc3ccc(Br)cc3)c3c1CCC3)CCCC2	.	.	.	.	/	/
Cc1ccc(-c2nnc3ccc(SCC(=O)Nc4cc(C)on4)nn23)cc1	/	.	.	.	/	/
CCOc1ccccc1CNCCNC(=O)c1nonc1N	.	.	.	.	/	/
CCCCN(C)CCNC(=O)c1nn(-c2ccc(OC)cc2)c(=O)c2c1c1ccccc1n2C	/	.	.	.	29	-31
CC(C)N1CCC(N2CCN(Cc3cc(F)ccc3-n3cccn3)CC2CCO)CC1 (centres undefined)	/	.	.	.	73	-55
CN1CCc2c(sc(NC(=O)c3cc(Cl)sc3Cl)c2C(N)=O)C1	.	.	.	.	22	.
CC(C)Oc1ccc(-c2nc(NCC3CCCO3)c3ccccc3n2)cc1 (centres undefined)	.	.	.	.	/	/
COc1ccc(-c2nc3n(c2C)CCC3)cc1	.	6.4	.	.	57	-63
COc1ccc(OC)c(/C=C/C(=O)OCC(=O)N2CCN(S(=O)(=O)c3ccc(C)cc3C)CC2)c1	.	/	.	/	/	/
COc1ccc(C2=NOC(COc3ccc4c(C)cc(=O)oc4c3)C2)c(OC)c1 (centres undefined)	.	.	.	.	/	/
SMILES	TAG inh	CHT allo act	beta cell repl	CHT inh	CHT activ conf	HEK293 MP dye
Brc1ccc2nc(-c3cccs3)c(NCC3CCCO3)n2c1 (centres undefined)	.	6.7	.	.	.	.
COc1ccc(-n2nnc3c(=O)n(CC(=O)Nc4cc(C)on4)cnc32)cc1OC	.	.	.	.	/	/
Cn1c(=O)c2c(nc(N3CCc4ccccc4C3)n2Cc2ccc(Br)cc2)n(C)c1=O	.	.	.	.	28	-26
CCC(C)n1c(=N)c(C#N)cc2c(=O)n3cccc(C)c3nc21 (centres undefined)	.	7	.	.	41	-53
CN(C)S(=O)(=O)c1ccc(C(=O)Nc2ccccc2C(=O)NCCCN2CCOCC2)cc1	.	/	.	/	/	/
Cc1c(CNC(=O)C2CC2)c(-n2cccc2)n(Cc2ccccc2)c1C	.	.	.	.	/	/
Cn1c(=O)c2c(nc(SCCN3CCCCC3)n2Cc2ccccc2)n(C)c1=O	.	.	.	.	46	-59
O=C(NC1CCN(S(=O)(=O)c2ccccc2F)CC1)c1cccnc1	/	.	.	.	/	/
COc1cccc(CNC(=O)C2CCN(c3nnc(N4CCCC4=O)s3)CC2)c1	.	.	.	.	/	/

Screening results from PubChem.
